Laboratory results as given in PubChem BioAssay AID488896 (Broad Institute, 2010).
Out of some 320,000 compounds screened, about 3,100 (0.97%) were called active.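 Rule for the calls: active = mean replicate inhibition of at least 70% and a set share of replicates each scoring 70 or more; inconclusive = meets just one of the two criteria; inactive = fails both criteria.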 The entries come from a sample that favours actives as a whole.

The molecules below were run against Scavenger receptor class B member 1 (Mus musculus) (UniProt Q61009) (assay: mouse SR-BI DiI-HDL uptake blockers – ldlA[mSR-BI] cells, fluorescence, single point, primary screen (AID 488896;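 note: 0% = median of neutral control wells and 100% = median of positive control wells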)). Details: ldlA[mSR-BI] CHO cells, 3 h, at 12.5 µM, stronger effect = higher value.
Scavenger receptor class B member 1 (Mus musculus), sequence (Q61009 whole entry, looked up): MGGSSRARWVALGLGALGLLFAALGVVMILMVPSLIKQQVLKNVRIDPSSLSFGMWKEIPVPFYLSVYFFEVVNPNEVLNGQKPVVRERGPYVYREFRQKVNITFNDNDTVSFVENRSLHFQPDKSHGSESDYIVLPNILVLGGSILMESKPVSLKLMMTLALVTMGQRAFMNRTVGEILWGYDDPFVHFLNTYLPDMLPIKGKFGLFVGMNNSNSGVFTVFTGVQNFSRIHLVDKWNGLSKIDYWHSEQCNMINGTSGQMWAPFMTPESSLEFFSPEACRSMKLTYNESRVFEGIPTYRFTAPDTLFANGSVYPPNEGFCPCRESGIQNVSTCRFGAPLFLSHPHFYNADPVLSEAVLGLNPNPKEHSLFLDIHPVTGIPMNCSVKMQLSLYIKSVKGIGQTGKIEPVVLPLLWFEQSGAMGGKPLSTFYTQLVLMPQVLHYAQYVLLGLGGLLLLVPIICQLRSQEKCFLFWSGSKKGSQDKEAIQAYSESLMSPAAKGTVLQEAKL

inhibition, inactive:
COc1ccc(C(CNC(=O)c2cc(S(=O)(=O)Nc3cccc(C)c3)ccc2C)N2CCCC2)cc1 (centres undefined) -20.9%, Cc1ccc(C)c(N2CCN(C(=O)CCCCn3c(=O)[nH]c4ccccc4c3=O)CC2)c1 16.6%, O=S(=O)(O)c1cc2onnc2c2ccccc12 -15.5%, CCOc1cc(N2CCOCC2)c(OCC)cc1NC(=O)c1cc(C)nc2ccccc12 20.8%, CN(C)CCNC(=O)c1ccc(Cl)c2cc3ccccc3nc12 -8.43%, CCC(=O)Nc1ccc(C(=O)N2CCN(C(=O)c3ccco3)CC2)cc1 -9.2%, Cc1cccc(NC(=O)CSc2nnc(-c3ccco3)o2)c1 -5.55%, O=S(=O)(Cc1ccc(Cl)cc1Cl)c1ccc(Cl)cc1 15.8%, COc1cccc(NC(=O)CN2CCN(c3nc(-c4cccc(OC)c4)cs3)CC2)c1 19.1%, O=C(NOCc1ccccc1)c1cccc([N+](=O)[O-])c1 -13.8%, CCCC(O)(c1ccccc1)C(c1ccccc1)c1ccccn1 (centres undefined) 11.7%, Cc1ccc(C)c(S(=O)(=O)N(C)c2ccc(OC(=O)C3CCN(C(=O)c4ccc(F)cc4)CC3)cc2)c1 12.3%, CCCCC(=O)Nc1ccccc1N1CCN(c2ccc(F)cc2)CC1 34%, CN(C(=O)c1cccc(NC(=O)Cc2ccc(NC(=O)C3CCCN(C(=O)C4CC4)C3)cc2)c1)C1CC1 (centres undefined) 70%, CCC(=O)c1ccc(OCC(=O)Nc2ccc(N3CCCCC3)cc2)cc1 35.5%, O=C1C(Cl)=C(Oc2ccccc2)C(=O)c2ccccc21 13.1%, COc1ccccc1NC(=O)c1cc(Cl)nc2ccccc12 66.5%, CC(C)(C)OC(=O)N1CCC(C(=O)Nc2cccc(C(=O)NCCc3ccccc3)c2)CC1 52.6%, O=C(CC(=O)c1cccnc1)c1ccccc1 1.21%, O=C(O)C(CCc1ccccn1)c1ccccc1 (centres undefined) 11.9%, CC(C)(C)S(=O)(=O)N1Cc2cc(CO)cc(CCO)c2[C@H]1CCO 2.47%, COCCN(C(=O)C(C)N1C(=O)c2ccccc2C1=O)c1c(N)n(CC(C)C)c(=O)[nH]c1=O (centres undefined) -16.4%, CC(C)(C)c1nnc2sc(SCC(O)=C(C#N)c3nc4ccccc4[nH]3)nn2c1=O 22.5%, CC1C(C)N(C(=O)CCl)c2ccccc2N1C(=O)CCl (centres undefined) -12%, CCOC(=O)CCC(NC(=O)c1ccc(CNc2nc3cc(C(F)(F)F)ccc3nc2C(=O)OCC)cc1)C(=O)OCC (centres undefined) 43.7%, OCC(O)C1OCOC(C(O)CO)C1O (centres undefined) -38.2%, O=C(CNC(=O)c1cccnc1)N/N=C/c1cccnc1 -11%, CN1CCN(c2ccc(S(=O)(=O)Nc3ccccc3)cc2[N+](=O)[O-])CC1 -5.63%, CCOc1ccc(/C=C(/C#N)c2nnc(N3CCOCC3)n2-c2ccccc2)cc1OC -9.11%, CCCCNCCS(=O)(=O)NCc1ccccc1 -2.76%, O=C(O)c1ccc(NN=CC2=C(N3CCOCC3)/C(=C/c3ccccc3)CC2)cc1 -13%, CC1=NN(C(=O)c2ccccc2Br)C(O)(c2cccnc2)C1 (centres undefined) -13.8%, O=C(Nc1ccn(CCCNCc2ccc3[nH]ccc3c2)c(=O)n1)OCc1ccccc1 14.3%, Oc1cccc(/C=N/Nc2ccc(Cl)nn2)c1O 10.6%, COc1ccc(OC)c(-c2csc(NC(=O)COC(=O)C3CC3)n2)c1 29.7%, COc1cc2c(cc1OC)C1C(=O)c3cc(OS(C)(=O)=O)c(OC)cc3C1N(C)C2=O (centres undefined) -1%, COc1ccc(/C(C)=N\NC(=O)c2ccc(-c3ccccc3)cc2)c(F)c1 67.1%, CCC(C)C1(C2CCCC2)NC(=O)NC1=O (centres undefined) -1.25%, Oc1c(CN2CCOCC2)ccc(CN2CCOCC2)c1O 0.438%, Cn1c(N)cc(=O)n(C)c1=S -17.8%, CC(=O)N1CCN(C(=O)c2cc(-c3ccc(Cl)s3)nc3ccccc23)CC1 33.7%, Cc1nc(Cl)cc(N/N=C/c2ccccc2)n1 15.7%, Cc1ccc(C)c(NC(=O)CN(C)C(=O)COc2ccc3ccccc3c2)c1 2.83%, O=C(O)C1C2C=CC(O2)C1C(=O)Nc1ccccn1 (centres undefined) -12.6%, CCOc1ccc(-n2c(O)c(/C=N/c3ccnn3Cc3ccncc3)c3ccccc3c2=O)cc1 -0.942%, CC(=O)Nc1ccc(C(=O)Nc2cc(S(=O)(=O)N3CCOCC3)ccc2N2CCOCC2)cc1 -8.12%, Cc1ccc(-c2csc(C(C#N)=C(O)CN3CCN(C(=O)c4ccco4)CC3)n2)cc1 4.1%

inhibition, active:
O=C(Nc1cccc(NC(=O)N2CCN(c3ccccc3)CC2)c1)N1CCN(c2ccccc2)CC1 86%, COc1ccc(OC)c(-c2csc(NC(=O)C3=NNC(=O)CC3)n2)c1 74.1%, CCOc1cc(NC(=O)c2ccccn2)c(OCC)cc1NC(=O)c1ccc(OC)cc1 72.3%, COc1cccc(C(=O)Nc2nc3ccc(S(C)(=O)=O)cc3s2)c1 70.8%, COc1ccc2oc(C(=O)OCC(=O)N(CC(C)C)c3c(N)n(Cc4ccccc4)c(=O)[nH]c3=O)c(C)c2c1 71%, O=C(NNC(=O)c1cc(S(=O)(=O)N2CCCCC2)ccc1Cl)c1ccccc1O 108%, COc1ccc(Br)cc1C(=O)Nc1cccc(C)c1C 76.2%, COc1ccc(C(=O)Nc2ccc(C3(C#N)CCCC3)cc2)cc1OC 82%, Cc1ccc(/C=N/NC(=O)C2=NNC(c3ccccc3)(c3ccccc3)C2)c(O)c1 106%, Cc1ccc(-n2c(SCC(=O)N/N=C/C=C/c3ccccc3[N+](=O)[O-])nc3ccccc3c2=O)cc1 74%, CCOc1ccc(-n2c(O)c(/C=N/Nc3nnc(C)c(=O)[nH]3)c3ccccc3c2=O)cc1 108%, N#Cc1c(NC(=O)c2ccc(N3CCOCC3)c([N+](=O)[O-])c2)sc2c1CCCC2 83.7%
